Screening results (PubChem)
Rows were chosen to be rich in hits. Some 12% of all compounds tested hit in one or more screens of this group.
WT yeast gro inh – growth inhibition of WT yeast, mitochondrial fusion screen. mitochondrial fusion phenotypic screen, WT strain. inhibition, % at 10 µM. hit rate 2.1% among 190,000; in the data active = inhibition above about 58%; tested in S. cerevisiae
Lmaj promast – inhibitors of Leishmania major promastigote growth | Leishmania major promastigotes, resazurin fluorescence viability | inhibition, % at 10 µM | hit rate 9% among 200,000 | AID 1063; in the data active = inhibition above about 50%;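 also: promastigotes grown with compound for 44 hours at 28 °C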
CHOP inhibitor – blocks CHOP induction under ER stress; CHO-K1 CHOP-promoter luciferase, tunicamycin-induced, 15-18 h; inhibition, % at 10 µM; hit rate 3.8% among 220,000; AID 2732;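 active = compounds that reduced the stress-induced luciferase reporter signal by more than about 70% of percent inhibition, limit read from the data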;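 also: 0% = tunicamycin plus vehicle and 100% = wells without tunicamycin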
Arbovirus anti – arbovirus infection inhibition; arbovirus infection cell-based antiviral screen; inhibition, % at 10 µM; hit rate 0.37% among 200,000; in the data active = inhibition above about 30%
* marks the source's active call; other numbers are inactive results.

Screening COc1ccccc1-c1cc(C(=O)N/N=C/c2ccc(C)s2)c2ccccc2n1 returned WT yeast gro inh 36, Lmaj promast 83*, CHOP inhibitor 37 and Arbovirus anti -11.
Screening CCN(c1ccc(NC(=O)COC(=O)c2ccc(S(=O)(=O)N3CCCC3)cc2)cc1)C(C)C returned WT yeast gro inh 52, Lmaj promast -4, CHOP inhibitor 17 and Arbovirus anti 4.
COc1cccc(/C=N/Nc2nc(Nc3ccc([N+](=O)[O-])cc3)nc(N3CCCC3)n2)c1O was read as WT yeast gro inh -7, Lmaj promast 100*, CHOP inhibitor 89* and Arbovirus anti -8.
Cc1cc(C)cc(OCCCOc2cccc3cccnc23)c1 was read as WT yeast gro inh 66*, Lmaj promast 82*, CHOP inhibitor 29 and Arbovirus anti -31.
Cc1cc(NC(=O)c2cc([N+](=O)[O-])cc([N+](=O)[O-])c2)n(-c2ccccc2)n1 was read as WT yeast gro inh 1, Lmaj promast 89*, CHOP inhibitor -39 and Arbovirus anti -5.
COc1ccc(S(=O)(=O)NCC2CCCN(Cc3ccccc3C)C2)cc1 (centres undefined) was read as WT yeast gro inh -11, Lmaj promast 99*, CHOP inhibitor 33 and Arbovirus anti -11.
Screening COc1ccc(-n2c(SCC(=O)Nc3cccc(S(N)(=O)=O)c3)nc3ccccc3c2=O)cc1OC returned CHOP inhibitor 12.
CCOC(=O)c1cnc(-c2ccccc2)nc1Oc1ccc(Cl)c(Cl)c1 was read as WT yeast gro inh 4, Lmaj promast -6, CHOP inhibitor 1 and Arbovirus anti -8.
Oc1ccc(C=NC2CCCCC2)cc1 was read as CHOP inhibitor 17.
Screening CC(c1ccco1)N(C(=O)c1ccccc1NS(=O)(=O)c1cccc([N+](=O)[O-])c1)c1ccccn1 (centres undefined) returned WT yeast gro inh 14, Lmaj promast -1, CHOP inhibitor 16 and Arbovirus anti 16.
For Cc1c(C(=O)O)oc2ccc(S(=O)(=O)NC3CCCCCCC3)cc12 the results were WT yeast gro inh 2, Lmaj promast -9, CHOP inhibitor -22 and Arbovirus anti 10.
For O=C(Nc1ccc(C(F)(F)F)cc1)N1CCN(c2ccnc3cc(Cl)ccc23)CC1 the results were CHOP inhibitor 48.
CN(C)CCCNc1ncc(C(F)(F)F)cc1Cl was read as WT yeast gro inh -11, Lmaj promast 2, CHOP inhibitor 3 and Arbovirus anti 4.
Screening CCn1c2ccccc2c2cc(NC(=O)CSc3nccc(=O)[nH]3)ccc21 returned WT yeast gro inh -10, Lmaj promast 90*, CHOP inhibitor 6 and Arbovirus anti 1.
For CC1(C)SC(=S)N(Cc2ccc3c(c2)OCO3)C1N(O)C(=O)NC1CCCCC1 (centres undefined) the results were WT yeast gro inh 10, Lmaj promast 82*, CHOP inhibitor 64 and Arbovirus anti -1.
`CSc1nc(-c2ccc(Cl)cc2)nn1S(=O)(=O)c1ccc(Cl)cc1` gave WT yeast gro inh -1, Lmaj promast -5, CHOP inhibitor 72* and Arbovirus anti 7.
Screening CCOC(=O)C1(CCc2ccccc2)CCN(Cc2ccccn2)CC1 returned WT yeast gro inh 12, Lmaj promast 4, CHOP inhibitor 13 and Arbovirus anti 4.
For CCC1CCc2c(sc3nc(SCC(=O)NCc4ccco4)n(-c4ccccc4)c(=O)c23)C1 (centres undefined) the results were WT yeast gro inh -6, Lmaj promast 5, CHOP inhibitor 29 and Arbovirus anti -3.
`CN1CCN(c2ccc(-c3ccnn3C(=O)Nc3cccc(C(F)(F)F)c3)cc2)CC1` gave WT yeast gro inh 68*, Lmaj promast 3, CHOP inhibitor -4 and Arbovirus anti -14.
Cc1cc(C)c(C)c(S(=O)(=O)NC(C)C(=O)O)c1C (centres undefined) was read as CHOP inhibitor -7.
For Cc1ccc(CN=c2c([N+](=O)[O-])nn(-c3cccc(Cl)c3)n2O)cc1 the results were WT yeast gro inh 61*, Lmaj promast 20, CHOP inhibitor 84* and Arbovirus anti -28.
COc1ccc(NS(=O)(=O)c2cccc(C(=O)NNC(=O)c3cc(C)oc3C)c2)cc1 was read as WT yeast gro inh -10, Lmaj promast -9, CHOP inhibitor 7 and Arbovirus anti -2.
For Cc1nn(C(C)C(=O)NCC2CCCO2)c(=O)c2cc3occc3n12 (centres undefined) the results were WT yeast gro inh 61*, Lmaj promast -12, CHOP inhibitor 6 and Arbovirus anti -1.
For Cc1cccc(C)c1NC1=C(Cl)C(=O)OC1OC(=O)c1ccccc1 (centres undefined) the results were WT yeast gro inh 13, Lmaj promast 4, CHOP inhibitor 19 and Arbovirus anti -5.
For C#CCOC(=O)C(NC(=O)c1ccccc1)=C1CCCCC1 the results were WT yeast gro inh 1, Lmaj promast 5, CHOP inhibitor 33 and Arbovirus anti -1.
`O=C1CN(C(=O)/C=C/c2ccc(Cl)cc2Cl)CCN1` gave WT yeast gro inh 1, Lmaj promast -1, CHOP inhibitor -27 and Arbovirus anti 0.
CCCC(C)NC(=O)c1ccc(OCc2ccc(Cl)cc2)c(OC)c1 (centres undefined) was read as WT yeast gro inh 8, Lmaj promast -4, CHOP inhibitor 56 and Arbovirus anti 0.
`O=C(c1ccc(S(=O)(=O)N2CCCCC2)cc1)N1CCN(Cc2ccc3c(c2)OCO3)CC1` gave WT yeast gro inh -12, Lmaj promast 98*, CHOP inhibitor 9 and Arbovirus anti -2.
`CCOC(=O)c1ccc(S(=O)(=O)N2CCN(C3CCCC3)CC2)cc1` gave WT yeast gro inh -10, Lmaj promast 90*, CHOP inhibitor 18 and Arbovirus anti 11.
Screening N#Cc1c(NC(=O)CSc2ncn[nH]2)sc2c1CCCC2 returned WT yeast gro inh -23, Lmaj promast -10, CHOP inhibitor 78* and Arbovirus anti 0.
`COc1ccc2c(c1)Cc1sc(NC(=O)c3cccnc3)nc1-2` gave WT yeast gro inh 20, Lmaj promast 55*, CHOP inhibitor 58 and Arbovirus anti 1.
For O=C(CNc1n[nH]c(=O)[nH]c1=O)N/N=C/C=C/c1ccccc1 the results were CHOP inhibitor -2.
`COc1ccc(O)c(C(=O)CC(=O)c2ccccc2)c1` gave WT yeast gro inh 7, Lmaj promast 23, CHOP inhibitor 93* and Arbovirus anti -17.
`CCOC(=O)c1cnc(-n2nc(C)cc2C)nc1NNc1nc(C)cc(C)n1` gave CHOP inhibitor 5.
`O=C(Nc1cccc(Cl)c1)OCc1cncs1` gave WT yeast gro inh -6, Lmaj promast 78*, CHOP inhibitor 22 and Arbovirus anti 4.
CCc1c(C)sc(NC(=O)C2CC2)c1C(=O)OC(C)C was read as WT yeast gro inh 16, Lmaj promast -1, CHOP inhibitor 81* and Arbovirus anti -4.
`COc1cc(C(=O)NCCCc2nc3ccccc3n2Cc2cc(C)ccc2C)cc(OC)c1OC` gave WT yeast gro inh -8, Lmaj promast 69*, CHOP inhibitor 7 and Arbovirus anti -3.
